# Bioassay records as filed in PubChem BioAssay.
# Hits are enriched below; roughly 1.8% of the tested compounds scored in any of these assays.
# GLP1R cytotox: cytotoxicity in counter-screen for GLP-1R inverse agonists; HEK293 cAMP-luciferase reporter cells, luminescence, 24 h; Potency, µM (highest dose often 38.3 µM), inactives show at the top dose activity change, negative = inhibition, usual class: inhibitors; hit rate 0.13% among 410,000; AID 624418;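 also: loss of luciferase light is scored as toxicity; % is scaled to controls: 0 for no effect and ±100 for the full control effect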
#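 1536-well qHTS counterscreen of the MLSMR; 200 cells/uL, 12 h pre-incubation, 23 nL cpd, 24 h at 37 deg C 5% CO2, luciferase detection reagent, 12 min RT, luminescence. Inhibition = undesired.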
# GLP1R inv ag: inverse agonists of human GLP-1 receptor; HEK293 GLP-1R CRE-luciferase, luminescence, 24 h; GLP-1R form is constitutively active; AID 624417; hit rate 1.6% among 410,000; Potency, µM (highest dose often 38.3 µM), without a hit: at the highest dose activity change, negative = inhibition, actives largely listed as inhibitors; P43220; also: % is scaled to controls: 0 for no effect and ±100 for the full control effect; nearly all actives have a fitted effect of over 55% in size
# Target sequence (P43220 whole entry, looked up): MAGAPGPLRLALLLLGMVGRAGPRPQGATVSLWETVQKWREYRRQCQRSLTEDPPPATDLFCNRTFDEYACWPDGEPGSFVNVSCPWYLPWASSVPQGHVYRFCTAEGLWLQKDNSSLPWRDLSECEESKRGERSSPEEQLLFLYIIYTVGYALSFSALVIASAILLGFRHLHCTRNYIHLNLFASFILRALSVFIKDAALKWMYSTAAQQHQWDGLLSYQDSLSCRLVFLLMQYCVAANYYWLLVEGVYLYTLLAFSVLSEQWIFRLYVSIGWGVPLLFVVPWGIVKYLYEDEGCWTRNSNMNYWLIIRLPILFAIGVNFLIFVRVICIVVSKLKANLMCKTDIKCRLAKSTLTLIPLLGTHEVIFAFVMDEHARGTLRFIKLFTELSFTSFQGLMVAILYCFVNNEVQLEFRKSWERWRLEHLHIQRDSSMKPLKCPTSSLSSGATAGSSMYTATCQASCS
#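 Inverse agonism was detected as reduced cAMP-driven luciferase luminescence after 24 h compound treatment. The cells were HEK293 clones expressing constitutively active human GLP-1R with the reporter. Reporter-only and GPR119 cell lines served as counterscreen controls.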
# RGS4 inh: human RGS4 inhibition | hit rate 0.039% among 390,000 | Potency, µM (series often up to 114 µM), for inactives: top-dose activity change, negative = inhibition, actives largely listed as inhibitors | P49798 | Transcreener GDP fluorescence polarization, RGS4-accelerated GTP hydrolysis; also: % is scaled to controls: 0 for no effect and ±100 for the full control effect; nearly all actives have a fitted effect of over 75% in size
# Target sequence (P49798 whole entry, looked up): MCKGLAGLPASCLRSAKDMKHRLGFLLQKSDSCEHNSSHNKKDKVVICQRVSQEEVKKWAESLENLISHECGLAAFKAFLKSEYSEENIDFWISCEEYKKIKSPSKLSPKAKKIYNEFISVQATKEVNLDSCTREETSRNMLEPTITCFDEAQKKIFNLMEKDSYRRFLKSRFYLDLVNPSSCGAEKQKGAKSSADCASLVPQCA
#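 MLSMR compounds (23 nl, pin-transferred) preincubated 10 min at room temperature with a 500nM (2x) first reagent, then RGS4 at 900nM (2x) plus Transcreener GDP mix added; fluorescence polarization (620/688 nm) read before and after 90 min at 30 °C.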
# GLP1R ag: agonists of human GLP-1 receptor | P43220 | HEK293 GLP-1R CRE-luciferase, luminescence, 4-6 h; cells express a hypersensitive GLP-1R form | Potency, µM (titrated, usually from 45.6 µM), inactives show at the highest dose activation, usual class: activators | hit rate 0.007% among 380,000; also: % of control where 0% means no effect
# PTHR1 ag: PTHR1 (human) receptor agonism | hit rate 0.075% among 410,000 | Q03431 | HEK293 GP2 PTHR1 cells, GloSensor cAMP luminescence, 1 h | Potency, µM (titrated, usually from 115 µM), inactives show at the highest dose activation, actives largely listed as activators | AID 743266; also: nearly all actives have a fitted effect of over 55% in size
#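 HEK-293-derived GP2 cells expressing PTHR1 and a GloSensor cAMP reporter, 3,000/well, plated overnight, given luciferin plus IBMX (each 0.5 mM as added) for 1 h at 37 °C, then compound for 1 h at 37 °C. Luminescence was read after 15 min at room temperature.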
# GCN5L2 inh: GCN5L2 (KAT2A) acetyltransferase inhibition; Q92830; GCN5L2 HAT assay, ThioGlo1 CoA-SH fluorescence; Potency, µM (doses to about 58.9 µM), for the others: at the top dose activity change, negative = inhibition, hits mostly inhibitors; hit rate 0.21% among 390,000; AID 504327; also: % is scaled to controls: 0 for no effect and ±100 for the full control effect
#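 GCN5L2 (20nM final) in 50mM HEPES, 0.1mM EDTA pH 7.5, 0.01% Tween-20 was preincubated 15 min at room temperature with compound, then given ThioGlo1 (50uM), H3(1-25) peptide (75uM) and acetyl-CoA (70uM); CoA-thiol fluorescence (Ex340/Em540) was read at 0 and 20 min.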
# Active calls of the source: *; i = inactive; u = inconclusive; x = not tested or not shown; [ ] = another dose, or the depositor's remark. Calls follow the shape of the dose curve; as a rule, active = well fitted curve in the direction sought with a large enough effect; inconclusive = small, poorly fitted or top-dose-only effect, or another doubt; inactive = no such curve, though single readings can be large; an effect the other way counts as inactive or inconclusive. Potency is read from the fitted curve at half-maximal effect.
SMILES,GLP1R cytotox,GLP1R inv ag,RGS4 inh,GLP1R ag,PTHR1 ag,GCN5L2 inh
COc1cccc(C#Cc2c(C=O)n(C)c3ccccc23)c1,51%,10µM*,-5%,-6%,-11%,-2%
COc1ccc(C(=O)Nc2cccc(C(=O)NCc3ccccc3)c2)cc1,-23%,-29%,11%,3%,-22%,9%
Cc1ccc(S(=O)(=O)N2[C@@H](c3ccc(Cl)cc3)C(C(=O)O)=CC[C@H]2c2ccc(C(C)C)cc2)cc1,-11%,6.3µM*,-28%,-3%,-33%,u
Cc1ccccc1CN1C(=O)c2ccccc2S(=O)(=O)c2ccc(C(=O)OCC3CCCO3)cc21 (stereo not given),-10%,u,17%,x,-23%,-10%
CCCC(NCC(O)COc1ccc(-c2ccccc2)cc1)c1ccccc1 (stereo not given),u,13µM*,14%,-6%,-32%,-4%
O=C(O)c1cc(-c2ccco2)nn1-c1cccc(Cl)c1,22%,8%,-25%,-2%,i,u
CC(C)(c1ccc(O)c([N+](=O)[O-])c1)c1ccc(O)c([N+](=O)[O-])c1,-33%,-42%,-5%,8%,-8%,x
COc1ccc(OC)c(S(=O)(=O)NC(=O)C2(C)CCN2C(=O)CC2CCCC2)c1 (stereo not given),10%,1%,x,-6%,15%,x
Cc1ccc(OCc2nnc(SCC(=O)c3ccccc3)n2-c2ccccc2)cc1,-25%,-15%,u,7%,-5%,-4%
COc1ccccc1NC(=O)N(Cc1ccco1)Cc1cc2c(C)ccc(C)c2[nH]c1=O,5%,-26%,-7%,-11%,4%[57.5 µM],-12%
O=c1[nH]c(=S)[nH]c(-c2ccccc2)c1Cc1c(O)ccc2ccccc12,x,x,2.1µM*,x,x,u
Cc1cc(NC(=O)CSc2nc(-c3cccs3)nc3ccccc23)no1,15%,u,-4%,21%,i,-1%
Clc1cccc(-c2nc3ccccn3c2Nc2ccc3c(c2)OCCO3)c1,-6%,6.3µM*,7%,x,-25%,-17%
CC(=O)/C(N=Nc1nc2c([nH]1)c(=O)n(C)c(=O)n2C)=C(\C)O,2%,80%,7%,13µM*,i,-1%
Cc1cccc(NS(=O)(=O)c2ccc3[nH]c4c(c3c2)CCCCCC4)c1,u,8.9µM*,-50%,x,-92%,-4%
COc1ccc(C2Nc3ccccc3C(=O)N2c2ccccc2F)cc1COc1ccc(NC(C)=O)cc1 (stereo not given),x,x,15%,x,x,x
CCOC(=O)c1cccc(NC(=S)NCc2ccc(C)cc2)c1,-32%,7.9µM*,4%,7%,-19%,0%
Cc1cccc(-n2cc(CN3CCN(Cc4nccn4C)CC3)c(-c3cccc(F)c3)n2)c1,u,4.5µM*,4%,14%,i,-5%
CC(C)CNC(=O)c1oc2ccccc2c1COc1ccccc1,-9%,5µM*,16%,19%,-4%,-3%
COc1ccc(OCC(O)CNS(=O)(=O)c2cccc(Cl)c2)cc1 (stereo not given),-6%,-35%,5%,4%,-4%,-4%
C1CCCCCC(NCCN2CCNCC2)CCCCC1,11µM*,6.3µM*,-16%,-3%,i,-2%
COc1cccc(-c2csc(N3CCN(CC(=O)NNC(=O)c4ccc(Cl)cc4)CC3)n2)c1,1%,0%,2%,-2%,-34%[57.5 µM],-6%
COc1ccc(C(=O)N/N=C/c2ccc(OC)c(CN3CCN(c4ccc(F)cc4)CC3)c2)cc1,13%[1.53 µM],10%,4%,-3%,-41%,-2%
CCN(CC(=O)Nc1ccccc1C(F)(F)F)C(=O)CCOc1ccccc1C,-3%,u,-8%,5%,i,-3%
Cc1ccc(NC(=O)CN(C)C(=O)C2CSC3(C)CCC(=O)N23)cc1 (stereo not given),13%,2%,x,-2%,9%,x
SMILES,GLP1R cytotox,GLP1R inv ag,RGS4 inh,GLP1R ag,PTHR1 ag,GCN5L2 inh
CCOc1ccc(-c2nc(Cn3c(=O)cc(-c4ccccc4)c4c(C)nn(C)c43)c(C)o2)cc1,8%,12%,-4%,x,-18%,-9%
O=c1c(C(c2ccccc2)c2c(O)sc3ccccc3c2=O)c(O)sc2ccccc12,2%,5%,0%,-2%,i,25µM*
O=C1CCN(Cc2nc(-c3ccc(Cl)cc3)no2)CCN1,-1%,4.5µM*,32%,0%,-19%,-1%
Cc1ccc(-c2nn(-c3cccc(F)c3)cc2CN2CCN(c3ccccn3)CC2)o1,5%,10µM*,u,-1%,i,-4%
COc1ccc(C)cc1NC(=O)c1nn(C)cc1Br,9%,u,14%,1%,i,0%
Clc1ccc(Cn2c(-c3cccnc3Cl)nc3ccccc32)c(Cl)c1,-13%,10µM*,-38%,5%,u,-7%
CCOc1ccc(S(=O)(=O)N(CC(=O)N2CCc3ccccc32)Cc2ccco2)cc1,-4%,8.9µM*,-14%,-11%,i,-9%
Cn1c(=O)c2[nH]c(N=NN3CCCCC3)nc2n(C)c1=O,-7%,11%,-1%,13%,i,x
CC(NC(=O)c1ccccc1Br)c1ccc2c(c1)CCCC2 (stereo not given),6%,u,-1%,-9%,i,-24%
CCOC(=O)C(=NC(C)CC)NNc1ccc(Br)cc1 (stereo not given),-11%,2.5µM*,-11%,16%,-18%,-13%
Cc1ccc(Cn2nc(C)cc2C(=O)Nc2ccccc2Cl)cc1,8%,-27%,-10%,38%,-15%,27%
CC(C)(C)c1cc(NC(=O)COc2ccc(Br)cc2)n(-c2ccccc2)n1,-15%,8.9µM*,2%[56.9 µM],5%,i,-11%
Cc1ccccc1NC(=O)CSc1nc2ccccc2c2nc(CCn3c(C)nc4ccccc43)nn12,1%,7%,9%,x,i,-3%
CC(NC(=O)c1ccc(F)cc1)c1ccc2c(c1)CCCC2 (stereo not given),1%,10µM*,-2%,1%,-14%[57.5 µM],9%
CCOC(=O)C1=C(c2ccccc2)Nc2ncnn2C1c1ccc(C(=O)O)cc1 (stereo not given),1%,13%,7%,-1%,i,1%
CN(C)S(=O)(=O)N1CCC(Oc2cccc(C(=O)NCCC3=CCCCC3)c2)CC1,-25%,10µM*,-5%,-14%,-95%,-1%
CCCCCCC(O)(c1ccccc1)C(CN1CCOCC1)c1ccccc1 (stereo not given),u,3.5µM*,4%,-1%,-5%,-5%
Cc1cc(-n2c(C)cc(C(=O)CN3C(=O)C(=O)N(C)C3=O)c2C)no1,3%,8%,31%,-3%,-22%,-1%
CC(C)Cn1nc(NC(=O)c2cccs2)c2cc3ccccc3nc21,303%,u,3%,-9%,-20%,-20%
